PubChem BioAssay (EPA / NIEHS)
Results filed as inconclusive are left out. Active and inactive are the calls of the source. Rule for the calls, unless noted: active = hit-call score of the fitted dose curve at least 0.9, where 1 is the maximum; inconclusive = response in the unintended direction; inactive = score below 0.9.

Columns and labels:
[1] = Tanguay_ZF_120hpf_MORT_legacy: (Legacy) Oregon State University Tanguay Lab 120 Hour Post-fertilization zebrafish Assay for Mortality (AID 2283633);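 for AC50: fitted as increase in binary mortality versus DMSO negative control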
Method in brief: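 Brightfield scoring of embryo death (binary) at 24 and 120 hpf; static exposure 6–120 hpf, 28C, sealed and foil-covered. Pronase-dechorionated 5D wild-type larvae, single embryo per well. DMSO 0.64% v/v; trimethyltin chloride 5uM positive control.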

[2] = Tanguay_ZF_120hpf_YSE_legacy: (Legacy) Oregon State University Tanguay Lab 120 Hour Post-fertilization zebrafish Assay for Yolk Sac Edema (AID 2283634);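 for AC50: actives raise the incidence of yolk sac edema above the DMSO baseline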
Method in brief: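 Binary brightfield scoring of yolk sac edema at 120 hpf; DMSO baseline, gain-of-signal fitting. Dechorionated 5D larvae, one per well, static exposure 6–120 hpf, 28C, 0.64% DMSO. Dead embryos not scored.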

[3] = Tanguay_ZF_120hpf_AXIS_legacy: (Legacy) Oregon State University Tanguay Lab 120 Hour Post-fertilization zebrafish Assay for Body Axis Malformation (AID 2283635)
Method in brief: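 Embryos: 5D wild-type, pronase-dechorionated 4 hpf; static exposure 6–120 hpf, 28C, sealed, dark, 1 embryo/well, 0.64% DMSO. 120 hpf axis malformation scored present/absent; dead embryos excluded. Analysed as gain of signal vs DMSO.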

[4] = Tanguay_ZF_120hpf_SNOU_legacy: (Legacy) Oregon State University Tanguay Lab 120 Hour Post-fertilization zebrafish Assay for Snout Malformation (AID 2283637)
Method in brief: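 Tropical 5D wild-type zebrafish embryos, dechorionated with pronase at 4 hpf, were exposed singly from 6 hpf to 120 hpf statically at 28C in 0.64% DMSO. Snout malformation was scored present/absent by brightfield microscopy, fitted against DMSO.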

[5] = Tanguay_ZF_120hpf_JAW_legacy: (Legacy) Oregon State University Tanguay Lab 120 Hour Post-fertilization zebrafish Assay for Jaw Malformation (AID 2283638)
Method in brief: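 Binary jaw-malformation calls at 120 hpf by brightfield imaging; DMSO (0.64% v/v) = baseline. Embryos: 5D wild-type, pronase-dechorionated, one per well from 6 hpf, static exposure, 28C, sealed, dark.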

[6] = Tanguay_ZF_120hpf_OTIC_legacy: (Legacy) Oregon State University Tanguay Lab 120 Hour Post-fertilization zebrafish Assay for Otic Vesicle Malformation (AID 2283639)
Method in brief: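 Embryos from 5D wild-type adults exposed in plates; DMSO 0.64% v/v final. Sealed, light-protected, 28C, static to 120 hpf. Otic vesicle malformation recorded as binary endpoint; gain-of-signal fitted vs DMSO.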

[7] = Tanguay_ZF_120hpf_BRAI_legacy: (Legacy) Oregon State University Tanguay Lab 120 Hour Post-fertilization zebrafish Assay for Brain Malformation (AID 2283641)
Method in brief: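 Read-out: binary brain morphology call at 120 hpf (brightfield), fitted in gain-of-signal direction vs DMSO. Wild-type Tropical 5D embryos, static exposure, 28C, 0.64% DMSO final; 5uM trimethyltin chloride as positive control.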

[8] = Tanguay_ZF_120hpf_PFIN_legacy: (Legacy) Oregon State University Tanguay Lab 120 Hour Post-fertilization zebrafish Assay for Pectoral Fin Malformation (AID 2283648);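 note: each larva judged yes or no for fin defect by brightfield with dead larvae skipped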
Method in brief: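 Tropical 5D wild-type embryos, dechorionated with pronase at 4 hpf, were placed singly in wells at 6 hpf and statically exposed until 120 hpf at 28C, sealed and dark, with 0.64% (vol/vol) final DMSO; pectoral fin malformation scored present/absent.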

[9] = Tanguay_ZF_120hpf_CFIN_legacy: (Legacy) Oregon State University Tanguay Lab 120 Hour Post-fertilization zebrafish Assay for Caudal Fin Malformation (AID 2283649)
Method in brief: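 Dechorionated 5D wild-type zebrafish, static exposure 6–120 hpf, 28C, sealed and dark, 0.64% v/v DMSO final. Binary fin-malformation call at 120 hpf, brightfield; gain of signal vs DMSO baseline.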

[10] = Tanguay_ZF_120hpf_PIG_legacy: (Legacy) Oregon State University Tanguay Lab 120 Hour Post-fertilization zebrafish Assay for Pigmentation Malformation (AID 2283650)
Method in brief: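 Tropical 5D wild-type zebrafish embryos, dechorionated with pronase at 4 hpf, were exposed singly from 6 hpf to 120 hpf statically at 28C in sealed, dark plates with 0.64% DMSO; pigmentation scored present/absent by brightfield microscopy, fitted against DMSO.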

[11] = Tanguay_ZF_120hpf_CIRC_legacy: (Legacy) Oregon State University Tanguay Lab 120 Hour Post-fertilization zebrafish Assay for Circulatory Malformation (AID 2283651)
Method in brief: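 Read-out: presence or absence of circulatory malformation at 120 hpf, scored by brightfield microscopy, fitted in the gain-of-signal direction against DMSO baseline. Wild-type 5D larvae were exposed from 6 hpf after enzymatic chorion removal.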

[12] = read-out: solute carrier (SLC22A6), SLC22A6 (gene 9356); experiment: LTEA_HepaRG_SLC22A6: Life Technologies and Expression Analysis (LTEA) Assay for solute carrier (SLC22A6) using HepaRG (AID 2283653; active = hit-call score of the fitted dose curve at least 0.9, where 1 is the maximum; inactive = score below 0.9); conditions: mRNA level, 48 h; actives raise or lower the signal
Method in brief: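 HepaRG, human liver line; 48 h chemical exposure; 8-pt half-log series from 100 uM in 0.5% DMSO, duplicate wells. Readout: TaqMan qRT-PCR of SLC22A6 mRNA, housekeeping-normalised; bidirectional curve fit vs DMSO baseline.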

[13] = Tanguay_ZF_120hpf_TRUN_legacy: (Legacy) Oregon State University Tanguay Lab 120 Hour Post-fertilization zebrafish Assay for Truncated Body (AID 2283655)
Method in brief: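 Whole-embryo zebrafish screen: dechorionated 5D embryos, static exposure 6–120 hpf, 28C, sealed foil-covered plates, 0.64% DMSO. Binary truncation call; gain of signal versus DMSO baseline.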

[14] = Tanguay_ZF_120hpf_NC_legacy: (Legacy) Oregon State University Tanguay Lab 120 Hour Post-fertilization zebrafish Assay for Notochord and Tail Malformation (AID 2283656)
Method in brief: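 Dechorionated Tropical 5D wild-type zebrafish embryos, one per well from 6 hpf, statically exposed to 120 hpf at 28C in 0.64% DMSO final. Notochord distortion scored present/absent by brightfield; dead embryos excluded.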

[15] = read-out: solute carrier (SLC10A1), SLC10A1 (gene 6554); experiment: LTEA_HepaRG_SLC10A1: Life Technologies and Expression Analysis (LTEA) Assay for solute carrier (SLC10A1) using HepaRG (AID 2283657; active = hit-call score of the fitted dose curve at least 0.9, where 1 is the maximum; inactive = score below 0.9); conditions: mRNA level, 48 h; actives raise or lower the signal
Method in brief: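 Differentiated HepaRG cells were plated 48 h, then exposed in serum-free induction medium for 48 h to 8 concentrations (top 100 uM, half-log steps, 0.5% DMSO). SLC10A1 mRNA was quantified by qRT-PCR normalized to ACTB, GAPDH, POLR2A; bidirectional fit versus DMSO.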

[16] = Tanguay_ZF_120hpf_EYE_legacy: (Legacy) Oregon State University Tanguay Lab 120 Hour Post-fertilization zebrafish Assay for Eye Malformation (AID 2283636)
Method in brief: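 Dechorionated wild-type Tropical 5D zebrafish embryos were exposed statically from 6 hpf, one per well, to 120 hpf at 28C in sealed, foil-covered plates with 0.64% DMSO. Eye malformation was scored present/absent by brightfield microscopy against DMSO controls.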

[17] = Tanguay_ZF_120hpf_PE_legacy: (Legacy) Oregon State University Tanguay Lab 120 Hour Post-fertilization zebrafish Assay for Pericardial Edema (AID 2283640)
Method in brief: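 Static waterborne exposure, 5D wild-type embryos, 28C, to 120 hpf; final DMSO 0.64% (vol/vol). Binary PE call at 120 hpf by brightfield; fitted upward vs DMSO baseline. 5uM trimethyltin chloride as positive control.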

[18] = Tanguay_ZF_120hpf_SWIM_legacy: (Legacy) Oregon State University Tanguay Lab 120 Hour Post-fertilization zebrafish Assay for Swim Bladder Malformation (AID 2283654);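 note: swim bladder malformation in each larva scored yes or no under brightfield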
Method in brief: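 Dechorionated Tropical 5D wild-type embryos, placed singly from 6 hpf, were statically exposed at 28C to 120 hpf with 0.64% DMSO final; swim bladder malformation was scored present/absent by brightfield microscopy, gain of signal relative to DMSO controls.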

[19] = read-out: kallikrein-3 (KLK3), KLK3 (gene 354); experiment: LTEA_HepaRG_KLK3: Life Technologies and Expression Analysis (LTEA) Assay for kallikrein-3 (KLK3) using HepaRG (AID 2283652; active = hit-call score of the fitted dose curve at least 0.9, where 1 is the maximum; inactive = score below 0.9); conditions: mRNA level, 48 h; actives raise or lower the signal
Method in brief: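 Differentiated human HepaRG cells in serum-free induction medium exposed 48 h in duplicate, eight-point half-log series from 100 uM in 0.5% DMSO. KLK3 mRNA by qRT-PCR, normalised to ACTB, GAPDH, POLR2A; bidirectional fit versus DMSO.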

[20] = Tanguay_ZF_120hpf_SOMI_legacy: (Legacy) Oregon State University Tanguay Lab 120 Hour Post-fertilization zebrafish Assay for Somite Malformation (AID 2283647)
Method in brief: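 Binary brightfield scoring of somite defects at 120 hpf in 5D wild-type larvae; one dechorionated embryo per well, static exposure from 6 hpf, 28C, sealed and dark. Final DMSO 0.64%; trimethyltin chloride 5uM positive control.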

Measured: AC50

CCCCN(CCCC)CCCC
not listed: [16] | [17] | [18] | [19] | [20]
inactive: all other assays above

Cc1cccc([N+](=O)[O-])c1C
not listed: [8] | [12] | [15] | [18] | [19] | [20]
inactive: all other assays above

Cc1ccc(C)c(O)c1C
inactive: [1] | [2] | [3] | [4] | [5] | [9] | [10] | [11] | [18] | [13] | [14]

Cc1ccccc1Cl
not listed: [4] | [8] | [12] | [15] | [17] | [19] | [20]
inactive: all other assays above

CN1CCCC1=O
not listed: [4] | [20]
inactive: all other assays above

CC(=O)Oc1ccccc1C(=O)O
not listed: [6] | [12] | [15] | [16] | [17] | [18] | [19] | [20]
inactive: all other assays above

C[Si]1(C)O[Si](C)(C)O[Si](C)(C)O[Si](C)(C)O1
not listed: [8] | [11] | [12] | [15] | [19]
inactive: all other assays above

COc1cc(-c2nc(NC(=O)c3cc4cc(C)cc(C)c4n3CC(=O)O)sc2CCC2CCCCC2)c(OC)cc1Cl
not listed: [12] | [15] | [19]
inactive: all other assays above

COCCOC[C@H](CC1(C(=O)NC2CCC(C(=O)O)CC2)CCCC1)C(=O)Oc1ccc2c(c1)CCC2 (stereo not given in full)
not listed: [12] | [15] | [16] | [19]
inactive: all other assays above

Cc1nc(C)nc(N2C[C@@H](C)N(c3ccnc([C@@H](C)O)n3)[C@@H](C)C2)n1
not listed: [12] | [15] | [16] | [19]
inactive: all other assays above

C1CCC(SSC2CCCCC2)CC1
not listed: [4] | [10] | [11] | [16] | [18] | [20]
inactive: all other assays above

COc1ccc(C)cc1N
not listed: [12] | [14] | [15] | [16] | [17] | [19]
inactive: all other assays above

C=CCOC(=O)c1ccccc1C(=O)OCC=C
active: [1] 13.9 µM | [2] 30.9 µM | [18] 46.4 µM
inactive: [3] | [5] | [6] | [8] | [10] | [11] | [13] | [14]

CNCc1cc(F)ccc1Oc1ccc(Cl)c(Cl)c1
inactive: [1] | [2] | [3] | [5] | [6] | [7] | [8] | [9] | [10] | [18] | [14]

NC(=O)Cn1c(=O)cc(CCN2CCN(c3nccc4sccc34)CC2)c2ccc(F)cc21
inactive: [1] | [2] | [3] | [5] | [6] | [8] | [9] | [11] | [18] | [13] | [14]

COc1cc(S(=O)(=O)O)c(C)cc1N=Nc1c(O)ccc2cc(S(=O)(=O)O)ccc12
inactive: [1] | [2] | [3] | [5] | [6] | [7] | [9] | [10] | [18] | [13] | [14]

CNC(=O)[C@H]1O[C@@H](n2cnc3c(NCc4cc(Cl)ccc4OCc4cc(C)no4)ncnc32)[C@H](O)[C@@H]1N
inactive: [1] | [2] | [3] | [5] | [6] | [20] | [9] | [10] | [11] | [13] | [14]
